We go through nine molecules from PubChem BioAssay (Tox21).

Assay [1] can be described thus: qHTS assay to identify small molecule agonists of the androgen receptor (AR) signaling pathway in the presence of an antagonist - cell viability counter screen (AID 1259379). Further: nearly all actives have a fitted effect of over 25% in size. Further: potency means the concentration at half of the fitted maximal effect. The essentials: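 Seed MDA-kb2 at 3,000 cells/well; incubate 5 hr, 37C, 0% CO2. Add nilutamide to 3.0uM final, then pin compounds at 15 concentrations. Incubate 16 hr. Add CellTiter-Fluor at 15 hr, read fluorescence after 1 hr.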
Background: Quantitative high-throughput screening tests each substance at several concentrations.

A short description of assay [2]: qHTS assay to identify small molecule antagonists of the estrogen receptor beta (ER-beta) signaling pathway - cell viability counter screen (AID 1259382). Further: nearly all actives have a fitted effect of over 55% in size. Further: potency means the concentration at half of the fitted maximal effect. The essentials: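 In this multiplexed counter screen, cells were seeded at 2,000 per well in medium with 2% charcoal-stripped FBS and incubated 6 hr before compound and 1nM final E2 were added. Sixteen hours later, ATP-based luminescence reported viability.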

Assay [3] has as its target Estrogen receptor (Homo sapiens) (UniProt P03372). As to the kind of experiment: qHTS assay to identify small molecule agonists of the estrogen receptor alpha (ER-alpha) signaling pathway in the presence of an antagonist (AID 1259383; calls by dose curve; further: nearly all actives have a fitted effect of over 15% in size; further: potency means the concentration at half of the fitted maximal effect; on activation: top concentration of the series differs between compounds). The essentials: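 Stably transfected VM7Luc4E2 reporter cells, kept 5 days in charcoal-stripped serum, received ICI-182,780 at 10.0nM final before compound addition. Following 22hr incubation at 37C and 5% CO2, luciferase signal was read by luminescence.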

Assay [4] in a line: qHTS assay to identify small molecule agonists or antagonists of the thyroid stimulating hormone receptor (TSHR) signaling pathway - wild type cell line counter screen (AID 1259384; calls by dose curve). The essentials:
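Wild-type Hek293 cells, 800/well, 18 h at 37C, then compound with Ro20-1724 for 30 min RT. cAMP by HTRF (cAMP-d2/anti-cAMP cryptate), 1 h RT, fluorescence read. 15 concentrations, triplicates.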

The target of assay [5] is Thyrotropin receptor (Homo sapiens) (UniProt P16473). In words: qHTS assay to identify small molecule antagonists of the thyroid stimulating hormone receptor (TSHR) signaling pathway (AID 1259385; calls by dose curve; further: nearly all actives have a fitted effect of over 20% in size). In outline:
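TSHR-HEK293 cells (800/well) plated 18 h, then compounds with Ro20-1724 and TSH at 1.5 ng/mL final, 30 min at room temperature. cAMP quantified by HTRF (cAMP-d2/anti-cAMP-cryptate, 1 h); 15 concentrations in triplicate.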

A short description of assay [6]: qHTS assay to identify small molecule agonists of the estrogen receptor alpha (ER-alpha) signaling pathway in the presence of an antagonist - cell viability counter screen (AID 1259386).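 Further: series mostly up to about 92 µM; cells exposed to compounds for 22 h at 37 °C before the viability read; nearly all actives have a fitted effect of over 30% in size.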 In outline:
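Viability counter screen using VM7Luc4E2 (full-length ER-alpha, four ERE-luciferase). The cells were treated with compounds alongside ICI-182,780 10.0nM for 22hr, and live-cell protease fluorescence was quantified with CellTiter-Fluor.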

Assay [7] can be described thus: qHTS assay to identify small molecule antagonists of the progesterone receptor (PR) signaling pathway - cell viability counter screen (AID 1346798). Further: nearly all actives have a fitted effect of over 50% in size. Further: potency means the concentration at half of the fitted maximal effect. The essentials: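 ATP content as viability readout: CellTiter-Glo luminescence, 30 min room temperature, in PR-UAS-bla HEK293T cells after 16 hr compound/R5020 treatment at 37C and 5% CO2.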
The nature of assay [8]: qHTS assay to identify small molecule agonists of the progesterone receptor (PR) signaling pathway - cell viability counter screen (AID 1346799; calls by dose curve; further: nearly all actives have a fitted effect of over 45% in size). The essentials: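 Cytotoxicity in PR-bla HEK293T cells: 16 h compound, 37C; CellTiter-Glo added post-FRET read; luminescence after 30 min RT.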
A short description of assay [9]: qHTS assay to identify small molecule antagonists of the TGF-beta/Smad signaling pathway - cell viability counter screen (AID 1346824). Further: nearly all actives have a fitted effect of over 50% in size. Further: potency means the concentration at half of the fitted maximal effect. In outline: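 SBE-bla HEK 293T cells, incubated overnight, then compound plus 0.25 ng/mL TGF-beta1 (stock added) for 5 hr at 37 C. Viability was read in the same wells by CellTiter-Glo luminescence after 30 min at room temperature.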

Assay [10] in a line: qHTS assay to identify small molecule agonists of the TGF-beta/Smad signaling pathway - cell viability counter screen (AID 1346829). Further: nearly all actives have a fitted effect of over 45% in size. Further: potency means the concentration at half of the fitted maximal effect. The essentials:
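HEK 293T SBE-bla line, 5 hr compound exposure at 37 C, multiplexed CellTiter-Glo viability read by luminescence.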

Assay [11] deals with Thyrotropin-releasing hormone receptor (Homo sapiens) (UniProt P34981). As to the kind of experiment: qHTS assay to identify small molecule antagonists of the thyrotropin-releasing hormone receptor (TRHR) signaling pathway (AID 1346877; active means well fitted inhibition curve with a large enough effect in the repeat runs, not every such curve was filed as active; further: potency means the concentration at half of the fitted maximal effect). The essentials:
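Following an 18 h incubation at 37 °C and a 2 h calcium dye load, TRHR-HEK293 cells were exposed to compound (5 min, room temperature) and challenged with TRH, 1 nM final.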

The target is the same in assay [12]. As to the kind of experiment: qHTS assay to identify small molecule agonists of the thyrotropin-releasing hormone receptor (TRHR) signaling pathway (AID 1346891; calls by dose curve;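 further: HEK293 cells expressing TRHR with calcium dye readout; series mostly up to about 58 µM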). The essentials: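 In 1536-format, 1500 TRHR-Hek293 cells per well grew 18 h, took up calcium dye for 2 h at 37 °C, received compound, and were read kinetically; 15-point titrations, triplicates.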

The nature of assay [13]: Human pregnane X receptor (PXR) small molecule agonists, qHTS cell viability counter screen (AID 1346977). Further: nearly all actives have a fitted effect of over 50% in size. Further: potency means the concentration at half of the fitted maximal effect. In outline: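 Readout is CellTiter-Fluor fluorescence from PXR-Luc HepG2 cells. Plated cells rested 5hr, then were treated with compounds for 24hr at 37C and 5% CO2, with reagent present during the last hour.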
For assay [14], the target named is Progesterone receptor (Homo sapiens) (UniProt P06401). As to the kind of experiment: qHTS assay to identify small molecule agonists of the progesterone receptor (PR) signaling pathway (AID 1346784; calls by dose curve; further: nearly all actives have a fitted effect of over 30% in size; further: potency means the concentration at half of the fitted maximal effect). The essentials: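 Using charcoal-stripped serum (2%) to limit endogenous steroids, PR-UAS-bla HEK 293T cells received compounds for 16 hr at 37C after 6 hr plating; beta-lactamase FRET fluorescence was recorded following 2 hr substrate loading at room temperature.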
Chain of Progesterone receptor (Homo sapiens) (P06401 whole entry, looked up): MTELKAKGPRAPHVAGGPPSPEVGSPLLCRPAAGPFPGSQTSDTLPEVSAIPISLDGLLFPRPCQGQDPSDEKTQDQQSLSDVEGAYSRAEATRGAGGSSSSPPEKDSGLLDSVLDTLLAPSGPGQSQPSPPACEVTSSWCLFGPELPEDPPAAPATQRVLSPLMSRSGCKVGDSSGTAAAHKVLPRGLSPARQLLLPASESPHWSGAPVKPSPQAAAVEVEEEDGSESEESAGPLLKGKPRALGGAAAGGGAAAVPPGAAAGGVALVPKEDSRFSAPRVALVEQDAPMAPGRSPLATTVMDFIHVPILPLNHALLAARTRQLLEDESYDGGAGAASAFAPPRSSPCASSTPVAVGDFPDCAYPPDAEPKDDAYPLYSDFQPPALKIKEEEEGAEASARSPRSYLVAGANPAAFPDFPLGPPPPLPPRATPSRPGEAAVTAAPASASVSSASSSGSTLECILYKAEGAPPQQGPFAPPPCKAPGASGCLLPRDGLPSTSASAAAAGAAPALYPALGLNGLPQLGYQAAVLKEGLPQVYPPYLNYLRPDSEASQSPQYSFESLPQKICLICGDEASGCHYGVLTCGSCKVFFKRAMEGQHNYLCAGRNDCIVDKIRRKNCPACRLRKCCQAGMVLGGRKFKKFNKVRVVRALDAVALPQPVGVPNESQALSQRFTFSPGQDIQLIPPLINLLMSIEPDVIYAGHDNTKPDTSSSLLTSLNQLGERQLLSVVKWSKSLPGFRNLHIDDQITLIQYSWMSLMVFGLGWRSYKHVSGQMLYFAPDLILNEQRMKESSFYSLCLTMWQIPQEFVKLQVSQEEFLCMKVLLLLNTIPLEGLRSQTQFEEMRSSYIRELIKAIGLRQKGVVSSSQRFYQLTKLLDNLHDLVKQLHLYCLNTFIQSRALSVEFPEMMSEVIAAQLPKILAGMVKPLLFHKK

The target is the same in assay [15]. As to the kind of experiment: qHTS assay to identify small molecule antagonists of the progesterone receptor (PR) signaling pathway (AID 1346795; active means well fitted inhibition curve with a large enough effect in the signal ratio in the repeat runs, not every such curve was filed as active; the % refers to the signal ratio; further: potency means the concentration at half of the fitted maximal effect). The essentials:
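Inhibition of R5020-induced (1 nM final) beta-lactamase reporter signal in PR-UAS-bla HEK293T cells was scored by FRET fluorescence after overnight (16 hr) compound treatment.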

Assay [16] is described as follows: qHTS assay to identify small molecule agonists of the TGF-beta/Smad signaling pathway (AID 1346859; active means well fitted activation curve with a large enough effect in the signal ratio in the repeat runs, not every such curve was filed as active; the % refers to the signal ratio; further: series mostly up to about 77 µM). The essentials: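 Stable Smad binding element-beta-lactamase HEK 293T cells; 5 hr compound exposure at 37 C under 5% CO2; 2 hr room-temperature substrate step; fluorescence excited at 405 nm, collected at 460 nm and 530 nm.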
The nature of assay [17]: qHTS assay to identify small molecule agonists of the estrogen receptor beta (ER-beta) signaling pathway - cell viability counter screen (AID 1259380). Further: nearly all actives have a fitted effect of over 30% in size. Further: potency means the concentration at half of the fitted maximal effect. In outline:
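CellTiter-Glo read, 30 min RT, same wells as bla assay; cells ER-beta-UAS-bla HEK293T; 16 hr compound, 37C; medium 2% charcoal-stripped FBS.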

Each structure is given as a SMILES string. Several values for one entry are separate records, joined by “and”; a condition that tells them apart may be missing. Equal entries are not always repeated. Inconclusive results are not listed. Where a structure was tested more than once in an assay, its records may differ in their call. Activity calls are given as the source filed them. Unless noted, the call rests on the fitted dose curve; in most records, active means well fitted curve in the direction sought with a large enough effect in the repeat runs; inconclusive means weak or mixed curves; inactive means no such curve, though single readings can be large; an effect the other way counts as inactive or inconclusive.

Chain of Thyrotropin-releasing hormone receptor (Homo sapiens) (P34981 whole entry, looked up): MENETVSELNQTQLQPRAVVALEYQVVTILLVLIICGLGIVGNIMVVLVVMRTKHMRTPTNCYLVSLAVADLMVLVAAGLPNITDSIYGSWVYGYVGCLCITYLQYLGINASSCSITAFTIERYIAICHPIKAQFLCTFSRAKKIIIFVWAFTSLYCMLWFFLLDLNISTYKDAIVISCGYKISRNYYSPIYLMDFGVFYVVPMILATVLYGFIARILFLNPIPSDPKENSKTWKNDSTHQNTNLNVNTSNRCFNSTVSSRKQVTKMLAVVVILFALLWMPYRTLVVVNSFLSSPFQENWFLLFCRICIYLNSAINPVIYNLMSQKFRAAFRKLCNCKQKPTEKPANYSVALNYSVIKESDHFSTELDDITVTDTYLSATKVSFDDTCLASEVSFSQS
Chain of Estrogen receptor (Homo sapiens) (P03372 whole entry, looked up): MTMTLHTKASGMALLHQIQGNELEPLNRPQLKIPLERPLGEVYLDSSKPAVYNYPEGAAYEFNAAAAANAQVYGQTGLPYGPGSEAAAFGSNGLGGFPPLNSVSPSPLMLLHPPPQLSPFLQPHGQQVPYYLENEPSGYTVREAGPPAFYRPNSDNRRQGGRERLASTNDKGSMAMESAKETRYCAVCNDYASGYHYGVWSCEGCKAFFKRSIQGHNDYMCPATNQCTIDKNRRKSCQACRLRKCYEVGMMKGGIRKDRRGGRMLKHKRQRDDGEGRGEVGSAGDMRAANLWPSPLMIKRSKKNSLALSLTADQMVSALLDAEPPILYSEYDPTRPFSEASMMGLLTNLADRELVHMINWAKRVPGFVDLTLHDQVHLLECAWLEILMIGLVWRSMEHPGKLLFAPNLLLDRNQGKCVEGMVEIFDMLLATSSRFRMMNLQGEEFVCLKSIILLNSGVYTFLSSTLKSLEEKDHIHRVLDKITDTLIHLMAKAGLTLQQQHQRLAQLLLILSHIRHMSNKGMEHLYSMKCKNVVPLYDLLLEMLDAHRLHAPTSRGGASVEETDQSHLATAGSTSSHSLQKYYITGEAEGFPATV
Chain of Thyrotropin receptor (Homo sapiens) (P16473 whole entry, looked up): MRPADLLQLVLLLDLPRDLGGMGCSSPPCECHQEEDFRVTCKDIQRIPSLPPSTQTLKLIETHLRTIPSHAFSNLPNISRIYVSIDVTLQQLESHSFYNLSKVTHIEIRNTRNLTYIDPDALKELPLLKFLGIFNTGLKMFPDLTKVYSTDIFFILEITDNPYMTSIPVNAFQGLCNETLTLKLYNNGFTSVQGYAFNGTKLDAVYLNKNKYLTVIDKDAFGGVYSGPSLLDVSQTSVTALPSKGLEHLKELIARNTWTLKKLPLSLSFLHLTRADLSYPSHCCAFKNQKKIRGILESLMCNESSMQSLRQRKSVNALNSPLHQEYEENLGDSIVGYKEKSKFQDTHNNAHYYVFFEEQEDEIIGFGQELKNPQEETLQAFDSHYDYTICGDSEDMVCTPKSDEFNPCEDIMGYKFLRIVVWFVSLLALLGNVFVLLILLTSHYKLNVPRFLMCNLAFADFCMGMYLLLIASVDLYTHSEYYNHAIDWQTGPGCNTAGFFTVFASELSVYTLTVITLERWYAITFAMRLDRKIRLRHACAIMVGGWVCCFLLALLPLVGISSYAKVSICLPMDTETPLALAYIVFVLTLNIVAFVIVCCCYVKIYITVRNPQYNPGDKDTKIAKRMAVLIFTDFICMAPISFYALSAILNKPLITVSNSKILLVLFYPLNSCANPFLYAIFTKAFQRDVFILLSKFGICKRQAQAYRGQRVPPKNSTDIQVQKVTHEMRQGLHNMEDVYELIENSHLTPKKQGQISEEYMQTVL

For the molecule `COc1ccc2c(c1)c(CC(=O)OC/C=C(\C)CC/C=C(\C)CCC=C(C)C)c(C)n2C(=O)c1ccc(Cl)cc1`, the Potency result in assay [1], in assay [2], in [3], in [5], in assay [6] and in assay [7] was “inactive” throughout. Further, the Potency result in [8], in assay [9], in assay [10], in [11] and in [13] was “inactive” throughout. The molecule was classed as inactive in [4] and in assay [12].
On to `Cc1nc2n(c(=O)c1CCN1CCC(c3noc4cc(F)ccc34)CC1)CCCC2`, for which the Potency entry in [1], in assay [2], in assay [3], in assay [6], in [14] and in assay [15] was “inactive” each time. In addition, the Potency entry in [7], in assay [8], in assay [9], in [10], in [16] and in assay [11] was “inactive” each time. Moreover, the outcome in [4] and in [12] was inactive.
Turning to `CCCCCCCCCCCCCCCC[N+](C)(C)CC`, the Potency in assay [1] is 48.7 µM (active) and 18.8 µM (active); in assay [17] it was 54.6 µM (active) and 11.9 µM (active); in assay [7] it was 68.8 µM (active); in assay [9] it was 43.8 µM (active); in [10] it was 55.1 µM (active) and 26.8 µM (active); in assay [11] it was 30.2 µM (active) and inactive. Moreover, the Potency in assay [13] was 54.6 µM (active). The Potency result in [3], in assay [5], in assay [6] and in [14] was “inactive” each time. In addition, the molecule was called inactive in assay [4] and in assay [12].
On to `CC[N+](CC)(CC)CCOC(=O)C(C1CCCC1)C1CCCC1`, for which, in assay [1], the Potency was 33.5 µM (active). For the same molecule, the Potency result in [17], in [2], in assay [3], in [6], in assay [14] and in [15] was “inactive” each time. For the same molecule, the Potency result in assay [7], in assay [8], in assay [9], in assay [10], in assay [16] and in assay [11] was “inactive” in each case. Further, the Potency result in assay [13] is “inactive”. The result in [12] was inactive.
`Cc1ccc(C(=O)O)cc1`: the Potency entry in [1], in [2], in assay [5], in [6], in assay [14] and in assay [15] was “inactive” throughout. The Potency result in assay [7], in assay [9], in assay [10], in [16], in assay [11] and in [13] was “inactive” each time. Moreover, the molecule was classed as inactive in assay [4] and in assay [12].
Consider `CC(N=C(NC#N)Nc1ccncc1)C(C)(C)C` (centres undefined), for which the Potency entry in assay [1], in assay [17], in assay [2], in assay [5], in assay [6] and in assay [14] was “inactive” throughout. For the same molecule, the Potency entry in assay [15], in assay [9], in assay [10], in assay [11] and in assay [13] was “inactive” throughout. The molecule was called inactive in assay [4] and in [12].
For the molecule `C#CC1(O)CC[C@H]2[C@@H]3CCC4=CCCC[C@@H]4[C@H]3CC[C@@]21C` (some centres undefined), the Potency result in [1], in [5], in [6], in [9], in assay [16] and in [11] was “inactive” throughout. The Potency was 61.1 µM (active) and 29.8 µM (active) in assay [17]; 611 nM (active) and 473 nM (active) in [3]; 0.486 µM (active) in assay [14]. Besides, the result in assay [4] and in assay [12] was inactive.
Take `O=C(c1ccc(O)c(O)c1)c1ccc(O)cc1O`: the Potency was 68.5 µM (active) in assay [1] and 15.3 µM (active) in assay [15]. Besides, the Potency entry in [17], in assay [2], in assay [9] and in assay [10] was “inactive” each time.
With `CCCCCCCCCCCCCC[N+](C)(C)C`, the Potency is 33.2 µM (active) and 24.3 µM (active) and 10.6 µM (active) in assay [1]; 26.4 µM (active) and 27.3 µM (active) in assay [17]; 26.4 µM (active) and 30.6 µM (active) and 33.5 µM (active) in assay [2]; 48.5 µM (active) and 33.5 µM (active) in [7]; 42.2 µM (active) and 54.9 µM (active) in [9]; 54.9 µM (active) and inactive in assay [10]. Further, in assay [13], the Potency is 52.7 µM (active) and 27.3 µM (active) and 26.6 µM (active). In addition, the Potency result in assay [3], in [6] and in assay [14] was “inactive” throughout.
